Where “and” joins values, the source holds several entries; their conditions need not be identical. Equal values may be shown once. Calls of active or inactive are those of the source. How the source made its calls: active means hit-call score of the fitted dose curve at least 0.9, where 1 is the maximum; inactive means score below 0.9.
Read-out: E-selectin (Homo sapiens) (UniProt P16581)
Assay: BSK_3C_Eselectin: BioMAP Diversity Plus: 3C Assay for Eselectin Biomarker Activity (AID 2283015)
Conditions: primary human endothelial cells (HUVEC); actives raise or lower the signal
Method: BSK_3C is a cell-based, multiplexed-readout assay that uses umbilical vein endothelium, a human vascular primary cell, with measurements taken at 24 hours after chemical dosing in a 96-well plate.BSK_3C_Eselectin is an assay component measured in the BSK_3C assay. It measures E-selectin antibody related to regulation of gene expression using ELISA technology.Data from the assay component BSK_3C_Eselectin was analyzed into 1 assay endpoint. This assay endpoint, BSK_3C_Eselectin, was analyzed with bidirectional fitting relative to DMSO as the negative control and baseline of activity. Using a type of binding reporter, gain or loss-of-signal activity can be used to understand changes in the signaling as they relate to the gene SELE. Furthermore, this assay endpoint can be referred to as a primary readout, because this assay has produced multiple assay endpoints where this one serves a signaling function. To generalize the intended target to other relatable targets, this assay endpoint is annotated to the cell adhesion molecules intended target family, where the subfamily is selectins.
The levels of cell surface (or secreted, indicated by the prefix "s") biomarker endpoints were measured by ELISA. Overt cytotoxicity to cells in confluent adherent cultures (all systems other than the BT system) was assessed by measuring total protein levels using sulforhodamine B (SRB) staining in parallel cultures at the time of biomarker measurements, indicated as SRB endpoints. For proliferation assays for adherent cell types, individual cell types are cultured at sub-confluence and relative cell numbers quantified by SRB staining at time points optimized for each system (48 h: 3C and CASM3C systems; 72 h: BT and HDF3CGF systems; 96 h: SAg system). SRB was performed by staining cells with 0.1% SRB after fixation with 10% TCA and reading wells at 560 nm.Viability and proliferation of PBMC (T cells) was quantified by Alamar Blue reduction for the SAg and BT systems. For PBMC viability (referred to as PBMC Cytotoxicity within the assay endpoint names), cells were plated (75,000/well in a 96-well plate) and then chemical samples added for 1 h before addition of activators, SEB and TSST-1 (20 ng/mL final concentration each). Cells were incubated for 90 h. Then, Alamar Blue (20 uL/well) (Invitrogen, Cat DAL1100) was added for 6 h, and the plates were read with a fluorescence microplate reader at 546/580 nm (excitation/emission). For PBMC proliferation, cells were plated and activated as above but incubated for only 16 h prior to addition of Alamar Blue. Plates were read after 6 h.

Sequence of E-selectin (Homo sapiens) (P16581 whole entry, looked up): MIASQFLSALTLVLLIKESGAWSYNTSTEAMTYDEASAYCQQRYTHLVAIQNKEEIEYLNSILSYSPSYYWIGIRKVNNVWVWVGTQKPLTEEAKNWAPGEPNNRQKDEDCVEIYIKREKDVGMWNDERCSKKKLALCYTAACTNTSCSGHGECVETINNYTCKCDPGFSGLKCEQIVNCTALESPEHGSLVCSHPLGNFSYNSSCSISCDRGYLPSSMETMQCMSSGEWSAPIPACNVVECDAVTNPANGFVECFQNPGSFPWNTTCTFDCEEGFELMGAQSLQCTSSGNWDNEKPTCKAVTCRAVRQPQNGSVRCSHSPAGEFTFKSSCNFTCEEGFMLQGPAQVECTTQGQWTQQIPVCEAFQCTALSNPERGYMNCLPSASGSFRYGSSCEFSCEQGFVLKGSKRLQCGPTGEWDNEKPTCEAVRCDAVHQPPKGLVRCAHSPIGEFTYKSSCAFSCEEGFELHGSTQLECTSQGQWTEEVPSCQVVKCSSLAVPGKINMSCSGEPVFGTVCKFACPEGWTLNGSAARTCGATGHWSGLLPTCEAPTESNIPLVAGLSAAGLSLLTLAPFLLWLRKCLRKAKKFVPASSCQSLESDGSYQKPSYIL

Question: Which outcome does the source give for `CCOP(=S)(OCC)Oc1cc(C)nc(C(C)C)n1` here?
Answer: inactive

Question: For `Cc1nn(-c2cc(NS(C)(=O)=O)c(Cl)cc2Cl)c(=O)n1C(F)F`, which outcome is on record?
Answer: inactive

Question: Which outcome does the source give for `FC(F)C(F)(F)OCC(Cn1cncn1)c1ccc(Cl)cc1Cl` (stereo not given) here?
Answer: inactive

Question: How did the outcome turn out when `CNC(=O)ON=C(C)SC` was run?
Answer: inactive

Question: How did the AC50 turn out when `CCc1cccc(CC)c1N(COC)C(=O)CCl` was run?
Answer: 21.2 µM (active)

Question: For `CNC(=O)Oc1cccc2c1OC(C)(C)O2`, which AC50 is on record?
Answer: 27.3 µM (active)

Question: `COc1ccc(C(=CC(=O)N2CCOCC2)c2ccc(Cl)cc2)cc1OC` was tested. Which AC50 did it give?
Answer: 10.2 µM (active)

Question: `CCC(=NOC/C=C/Cl)C1=C(O)CC(C2CCOCC2)CC1=O` (stereo not given) was tested. Which outcome did it give?
Answer: inactive

Question: For `CC(C)N(C(=O)SCC(Cl)=C(Cl)Cl)C(C)C`, which AC50 is on record?
Answer: 30.7 µM (active)

Question: With `CCCSP(=O)(OCC)Oc1ccc(Br)cc1Cl` (stereo not given) as the compound, how does the outcome read?
Answer: inactive

Question: How did the outcome turn out when `CCc1cccc(C)c1N(C(=O)CCl)C(C)COC` (stereo not given) was run?
Answer: inactive

Question: How did the outcome turn out when `COP(=O)(NC(C)=O)SC` (stereo not given) was run?
Answer: inactive

Question: `CC(=NC#N)N(C)Cc1ccc(Cl)nc1` was tested. Which outcome did it give?
Answer: inactive

Question: With `CSC1=N[C@@](C)(c2ccccc2)C(=O)N1Nc1ccccc1` as the compound, how does the AC50 read?
Answer: 6.26 µM (active)

Question: For `C#CC(C)(C)NC(=O)c1cc(Cl)cc(Cl)c1`, which outcome is on record?
Answer: inactive

Question: How did the AC50 turn out when `CC[C@H](C)[C@H]1O[C@]2(C=C[C@@H]1C)C[C@@H]1C[C@@H](C/C=C(\C)[C@@H](O[C@H]3C[C@H](OC)[C@@H](O[C@H]4C[C@H](OC)[C@@H](NC)[C@H](C)O4)[C@H](C)O3)[C@@H](C)/C=C/C=C3\CO[C@@H]4[C@H](O)C(C)=C[C@@H](C(=O)O1)[C@]34O)O2` was run?
Answer: 8.63 µM (active)

Question: How did the outcome turn out when `CSc1nc(NC(C)C)nc(NC(C)C)n1` was run?
Answer: inactive

Question: `CCCOCC(=Nc1ccc(Cl)cc1C(F)(F)F)n1ccnc1` was tested. Which AC50 did it give?
Answer: 30.2 µM (active)

Question: How did the outcome turn out when `C[N+]1(C)CCCCC1` was run?
Answer: inactive

Question: With `O=[N+]([O-])c1cc(C(F)(F)F)c(Cl)c([N+](=O)[O-])c1Nc1ncc(C(F)(F)F)cc1Cl` as the compound, how does the AC50 read?
Answer: 1.47 µM (active) and 3.24 µM (active)

Question: `CC1(C(=O)Nc2ccc(O)c(Cl)c2Cl)CCCCC1` was tested. Which outcome did it give?
Answer: inactive

Question: How did the AC50 turn out when `CCC(CC)Nc1c([N+](=O)[O-])cc(C)c(C)c1[N+](=O)[O-]` was run?
Answer: 31.2 µM (active)

Question: With `COP(=O)(OC)OC(Br)C(Cl)(Cl)Br` (stereo not given) as the compound, how does the AC50 read?
Answer: 30.1 µM (active)

Question: How did the outcome turn out when `CNc1cnn(-c2cccc(C(F)(F)F)c2)c(=O)c1Cl` was run?
Answer: inactive

Question: For `CCOC(=O)COc1cc(-c2nn(C)c(OC(F)F)c2Cl)c(F)cc1Cl`, which outcome is on record?
Answer: inactive

Question: Which AC50 does the source give for `N#CSCSC#N` here?
Answer: 10.9 µM (active)

Question: Which outcome does the source give for `CN(C)C(=O)Nc1cccc(C(F)(F)F)c1` here?
Answer: inactive

Question: Which outcome does the source give for `CC(COc1ccc(Oc2ccccc2)cc1)Oc1ccccn1` (stereo not given) here?
Answer: inactive

Question: `CCOP(=S)(OCC)SCCSCC` was tested. Which outcome did it give?
Answer: inactive

Question: Which outcome does the source give for `CCCCOC(=O)c1ccccc1C(=O)O` here?
Answer: inactive

Question: For `CCc1cnc(C2=NC(C)(C(C)C)C(=O)N2)c(C(=O)O)c1` (stereo not given), which outcome is on record?
Answer: inactive

Question: `CCOP(=S)(OCC)Oc1ccc2c(C)c(Cl)c(=O)oc2c1` was tested. Which outcome did it give?
Answer: inactive

Question: How did the AC50 turn out when `CC(C)=CC1C(C(=O)OCN2C(=O)C3=C(CCCC3)C2=O)C1(C)C` (stereo not given) was run?
Answer: 26.9 µM (active)

Question: For `C=C(C)[C@H]1Cc2c(ccc3c2O[C@@H]2COc4cc(OC)c(OC)cc4[C@@H]2C3=O)O1`, which AC50 is on record?
Answer: 20 µM (active)

Question: With `CN(C)NC(=O)CCC(=O)O` as the compound, how does the outcome read?
Answer: inactive

Question: How did the outcome turn out when `CCCOc1nn(C(=O)NS(=O)(=O)c2ccccc2C(=O)OC)c(=O)n1C` was run?
Answer: inactive

Question: For `Nc1c(Cl)cc([N+](=O)[O-])cc1Cl`, which outcome is on record?
Answer: inactive

Question: For `C#CCC1=C(C)C(OC(=O)C2C(C=C(C)C)C2(C)C)CC1=O` (stereo not given), which AC50 is on record?
Answer: 36 µM (active)

Question: How did the AC50 turn out when `CON=C(C(=O)OC)c1ccccc1CON=C(C)c1cccc(C(F)(F)F)c1` was run?
Answer: 2.35 µM (active)

Question: `COc1cc(OC)nc(Sc2cccc(Cl)c2C(=O)O)n1` was tested. Which outcome did it give?
Answer: inactive

From PubChem BioAssay (EPA / NIEHS)
